In PubChem BioAssay (Tox21):
Results filed as inconclusive are left out. Entries that show only a call come without a potency. Unmarked numbers belong to inactive results. Active and inactive are the calls of the source. Calls follow the shape of the full dose curve.

Assay: qHTS assay to identify small molecule agonists of the hypoxia (HIF-1) signaling pathway - cell viability counter screen (AID 1224844); also: nearly all actives have a fitted effect of over 50% in size
Conditions: HRE-bla ME-180 viability, CellTiter-Glo luminescence, 17 h; series mostly up to 76.8 µM
Excerpt: National Center for Advancing Translational Sciences [NCATS]
NIH Chemical Genomics Center [NCGC]
U.S. Environmental Protection Agency [EPA]
National Institutes of Environmental Health Sciences [NIEHS]
National Toxicology Program [NTP]
U.S. Food and Drug Administration [FDA]
Hypoxia-inducible factor-1 (HIF-1) is the major hypoxia-regulated transcription factor that controls cellular responses to low oxygen concentration. HIF-1 is composed of two subunits: hypoxia responsive HIF-1-alpha and constitutively expressed HIF-1-beta, which is also known as aryl hydrocarbon receptor nuclear translocator. During hypoxic conditions, HIF-1-alpha heterodimerizes with HIF-1-beta and translocates into the nucleus where the HIF-1 complex binds to the hypoxia-response element (HRE) and activates expression of target genes such as VEGF (vascular endothelial growth factor). The HIF-1 pathway is essential to normal growth and development, and is involved in the pathophysiology of cancer, inflammation, and ischemia.
Using a beta-lactamase reporter-gene under control of the hypoxia response element, a cell-based assay [CellSensor(TM) HRE-bla ME-180 from Life Technologies, Carlsbad, CA] was used to measure hypoxia-induced signaling. Tox21 10K library compounds were measured for their ability to induce the reporter gene activity. The cytotoxicity of the Tox21 compound library against HRE-bla ME-180 cell line was tested in parallel by measuring cell viability using CellTiter-Glo assay (Promega, Madison, WI) in the same assay wells.
Tox21 Assay Protocol Summary:
HRE-bla ME-180 cells were dispensed at 2,000 cells per well in 6 uL of assay medium containing 0.5% dialyzed FBS into black wall/clear-bottom 1536-well plates using a Multidrop Combi (Thermo Scientific, Waltham, MA) dispenser. After the assay plates were incubated at 37C and 5% CO2 for 5 hrs, 23 nL of compounds dissolved in DMSO, positive controls or DMSO only was transferred to each well of the assay plate using a Pintool station (Kalypsys, San Diego, CA). The assay plates were incubated at 37C and 5% CO2 for 17 hrs. One uL of LiveBLAzerTM B/G FRET substrate (CCF4-AM) (Life Technologies) was added to each well using a Flying Reagent Dispenser (FRD, Aurora Discovery, San Diego, CA). After 2 hr incubation at room temperature, fluorescence intensity (405 nm excitation, 460 nm and 530 nm emissions) was measured using an Envision plate reader (PerkinElmer, Shelton, CT). For cytotoxicity, 4 ul/well of CellTiter-Glo reagent was added into the assay plates using an FRD. After 30 min incubation at room temperature, the luminescence intensity was measured using a ViewLux plate reader (PerkinElmer).
Potency is read from the fitted curve at half-maximal effect.

| Structure (SMILES) | Potency | activity change, negative = cytotoxicity |
| --- | --- | --- |
| CCOP(=O)(NC(C)C)Oc1ccc(SC)c(C)c1 (stereo not given) | inactive |  |
| CCCCCCCCc1ccc(O)cc1 | 39.1 µM (active) |  |
| CCOC(=O)c1ccccc1S(=O)(=O)NC(=O)Nc1nc(Cl)cc(OC)n1 | inactive |  |
| O=C1c2ccccc2C(=O)C1C(=O)C(c1ccccc1)c1ccc(Cl)cc1 (stereo not given) | 9.77 µM (active) |  |
| CC(=O)[O-].CC(=O)[O-].O.O.[Cd+2] | 34.2 µM (active) |  |
| ClC1=C(Cl)[C@]2(Cl)[C@H]3[C@H]([C@H]4C=C[C@H]3C4)[C@@]1(Cl)C2(Cl)Cl | inactive |  |
| O=c1c(C2CC(c3ccc(-c4ccc(Br)cc4)cc3)Cc3ccccc32)c(O)sc2ccccc12 (stereo not given) | 15.1 µM (active) |  |
| CCCCCCCCCBr | inactive |  |
| N#CCc1ccc(Cl)cc1 | inactive |  |
| CN(C)C1CSSSC1 | inactive |  |
| Clc1ccc(Oc2ccccc2)cc1 | inactive |  |
| BrCC(Br)c1ccccc1 (stereo not given) | inactive |  |
| CCC(C)c1cc([N+](=O)[O-])cc([N+](=O)[O-])c1OC(=O)C=C(C)C (stereo not given) | inactive |  |
| CC[C@H](C)[C@H]1O[C@]2(C=C[C@@H]1C)C[C@@H]1C[C@@H](C/C=C(\C)[C@@H](O[C@H]3C[C@H](OC)[C@@H](O[C@H]4C[C@H](OC)[C@@H](O)[C@H](C)O4)[C@H](C)O3)[C@@H](C)/C=C/C=C3\CO[C@@H]4[C@H](O)C(C)=C[C@@H](C(=O)O1)[C@]34O)O2 | 28.9 µM (active) |  |
| CCc1cc(C)cc(CC)c1-c1c(OC(=O)C(C)(C)C)n2n(c1=O)CCOCC2 | inactive |  |
| CC(C)OC(=O)C(O)(c1ccc(Cl)cc1)c1ccc(Cl)cc1 | 54.9 µM (active) |  |
| Brc1c(Br)c(Br)c(Oc2c(Br)c(Br)c(Br)c(Br)c2Br)c(Br)c1Br |  | 12% [at 15.8 µM] |
| N#CCCC(Br)(C#N)CBr (stereo not given) | 19.5 µM (active) |  |
| CC(C)(O)c1cnn2c(-c3ccc(F)c(-c4c(F)cccc4C#N)c3)cnc2n1 | 54.9 µM (active) |  |
| O=c1[nH]c2ccccc2n1C1CCN(CCCC(c2ccc(F)cc2)c2ccc(F)cc2)CC1 | 21.9 µM (active) |  |

| Structure (SMILES) | Potency | activity change, negative = cytotoxicity |
| --- | --- | --- |
| COc1ccc(/C(=C/C(=O)N2CCOCC2)c2ccc(Cl)cc2)cc1OC | inactive |  |
| Cn1cc(C2=C(c3cn(C4CCN(Cc5ccccn5)CC4)c4ccccc34)C(=O)NC2=O)c2ccccc21 | inactive |  |
| O=C1C=CC(=O)c2ccccc21 | 11 µM (active) |  |
| C=COCCCl | inactive |  |
| c1ccc(OCC2CO2)cc1 (stereo not given) | inactive |  |
| N#Cc1c(-c2ccc(Cl)cc2)[nH]c(C(F)(F)F)c1Br | inactive |  |
| COP(=O)(CCC(=O)NCO)OC | inactive |  |
| CCSC(C)CC1CC(=O)C(/C(CC)=N/OC/C=C/Cl)=C(O)C1 (stereo not given) | inactive |  |
| COc1ccc([N+](=O)[O-])cc1O | inactive |  |
| CCOP(=S)(OCC)SCS(=O)(=O)CC | inactive |  |
| Nc1ccc(Sc2ccc(N)cc2)cc1 | inactive |  |
| COc1ccc(OC)c(C=O)c1 | inactive |  |
| Oc1ccc(C(c2ccc(O)cc2)(C(F)(F)F)C(F)(F)F)cc1 | inactive |  |
| ClC1=C(Cl)[C@]2(Cl)[C@@H]3[C@@H](Cl)[C@@H](Cl)C[C@@H]3[C@@]1(Cl)C2(Cl)Cl | inactive |  |
| Oc1c(Br)c(Br)c(Br)c(Br)c1Br | 43.9 µM (active) |  |
| CC(C)[C@H](C(=O)O[C@H](C#N)c1cccc(Oc2ccccc2)c1)c1ccc(Cl)cc1 | inactive |  |
| CC(=O)c1cc(C(C)(C)C)cc2c1CCC2(C)C | inactive |  |
| S=C(SSC(=S)N1CCCCC1)N1CCCCC1 | 0.338 µM (active) |  |
| COc1cc(C=O)cc2c1[C@H](COC(N)=O)[C@]1(OC(C)=O)ON2C[C@H]2[C@@H]1N2C(C)=O | 3.89 µM (active) |  |
| CCOC(=O)C1(c2ccccc2)CCN(CCC(C#N)(c2ccccc2)c2ccccc2)CC1 | inactive |  |
